From the supplement of paper PMC6555819

System: LXRb:RXRa (NR concentration 270 nM, RXRa partner concentration 90 nM)
Assay: PBM binding z-score (relative to random genomic background probes); higher = stronger binding; sequences stand for … in GC…GCGATTGACAGCGTAGAATGAAGG
Description: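 Protein-binding microarray (Agilent 4x180K custom design, double-stranded 60-nt probes: 5' GC cap, 34-nt variable region, 24-nt constant primer region; full probe sequence given). Purified or IVT nuclear receptor:RXRα heterodimers (3:1 NR:RXRα, mostly 270:90 nM) or homodimers were incubated for 1 h in PBS with 2% milk and no ligand, then detected with Alexa488 antibodies. Fluorescence from o1-orientation probes (~5 replicates averaged) was converted to z-scores against 500 random hg19 background probes. Variable regions are seed direct-repeat (DR0–DR5) sites, all their single-nucleotide variants and half-site ablations.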

Sequence	PBM binding z-score
AGAATGGGGTTACCAAAGATCAGGGAAACGCTTG	5.03
GCATATAGGTAATACAAGGTCAAAGTCCGATTGT	5.63
GGAACGAGGTCAAAGTTGATAGCATCTGTCGACG	5.45
TGTCAACGTTCAAAGGTAACGTAAGTATCCACAC	0.759
TCTGCTAGGTCAACGTTGGTCAGCTAATCTGCTA	1.61
GCTGCGAGGTCAACTGATGGTCAGCTAAAGCTCG	5.07
TGTCAATGTTCAAAGGTAACGTAAGTATCCACAC	0.772
GGAACGAGGTCATTCGAGTTGATAGCATGGCGAT	4.8
CCTCGGAGGACAACAGGAGGTCATAGCTGCCAGA	3.15
GCTTACAGGTCAAAGGTTATAGCATGAATAGAAT	6.06
TCTAGTTGGTCACGGAGGTCCCACACGACGGGTA	0.167
CCAACTGGGCCAAAAAGGTCATTGATGCCGATAA	4.36
CAGCATAGGTCAGGGCCAGTATAGGAGGAACGTT	1.98
AGAATGAGGTTAAACGTAGATCAGGGAAGAAAGT	2.42
AATAAAGGGTCATCGTAGGCCAGAGTACGCACAG	5.46
TAGCCTAGGTTATGGGCCAGTATACCACGCGAAC	0.13
AGTCAAAGTTCAGGACGACGTAACGTAAAGCACG	1.67
ATCGAAAGGTCCAAGGTGAGTATACCCACCCGAA	0.126
TATACAGGGTCAAAGGCCAAAGTACGAATGTCGA	5.4
CGAACTAGGTCGCCAGGACAGTGAAGAGGTTGGA	-0.222
CGAACTAGGTCAAGGGACAGTGAAAGGCGACGTA	1.33
TGTATGAGGTTAAAGATCAGGGAACGTGGCGTCG	2.16
CGAACTAGGTCATCCAGGTCAGTGAATACATTGA	2.98
CTCGAAAGGTCGTGCTCAGATGAGTATACCAAAC	3.44
